Whole data set: some 16,000 sequences, median “e-score” near -0.044, cut for the highest 2% near 0.38. For the sample, the highest values were picked, then their nearest neighbours and some sequences at random.

In this test the target is T1, GST-NbGlk1(82-244) (Nicotiana benthamiana).
T1 chain: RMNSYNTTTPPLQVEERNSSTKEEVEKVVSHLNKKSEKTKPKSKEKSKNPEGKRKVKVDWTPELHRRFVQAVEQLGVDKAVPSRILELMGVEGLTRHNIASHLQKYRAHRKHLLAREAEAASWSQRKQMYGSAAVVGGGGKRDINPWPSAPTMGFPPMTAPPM
Kind of test: protein-binding microarray; NbGlk1 is a Golden2-like transcription factor of Nicotiana benthamiana; high values mean tight binding. Particulars: protein: recombinant; tags: GST (pTH6838); dsDNA, one strand shown.
As for ACAATCCC, the binding signal is 0.2757 ± 0.00233 E-score.
For ATATTGGA the value was 0.241 ± 0.0475 E-score; for ACGATTGC, 0.345 ± 0.0699 E-score.
Then CACAGATA, with 0.28 ± 0.0657 E-score; and ACCCAGAT, with 0.247 ± 0.0788 E-score; and AAGGATTA, with 0.278 ± 0.0334 E-score.
Take ATTACACC: the binding signal came out at 0.334 ± 0.0466 E-score.
As for AGGGAGAT, the binding signal was 0.281 ± 0.00745 E-score.
On to AGATTCTA, for which the binding signal stood at 0.4515 ± 0.00133 E-score.
For the sequence ACTTAGAT, the binding signal was 0.257 ± 0.118 E-score.
Then ATCCGTGA, with 0.236 ± 0.116 E-score; and AATCGATT, with 0.353 ± 0.0155 E-score.
With ACCAAAGA, the binding signal stood at 0.208 ± 0.134 E-score.
For ATATTGTC the value was 0.261 ± 0.0163 E-score; for AAATTCTC, 0.283 ± 0.0053 E-score.
For AACGAAAT the value was 0.344 ± 0.0502 E-score; for AATATATG, 0.252 ± 0.0059 E-score; for AATAATCT, 0.276 ± 0.0304 E-score.
Take ATCACACA: the binding signal is 0.274 ± 0.0193 E-score.
For ATGATTTG the value was 0.257 ± 0.0544 E-score.
Then ATCCTAGA, with 0.263 ± 0.0827 E-score; and ATCCGAGA, with 0.308 ± 0.0203 E-score.
For AAGATCCG the value was 0.332 ± 0.0135 E-score; for AATCACGG, 0.256 ± 0.0042 E-score; for ATCCAGGA, 0.328 ± 0.0422 E-score.
Take ATCTGATA: the binding signal came out at 0.345 ± 0.00479 E-score.
Then AGCAATCC, with 0.412 ± 0.0143 E-score.
In the case of ATATCAAG, the binding signal worked out at 0.298 E-score.
Then AAAATAAT, with 0.205 ± 0.0493 E-score; and AATCGGGT, with 0.272 ± 0.0576 E-score; and ATAAAAAT, with 0.292 ± 0.0292 E-score.
Regarding AATCTACT, the binding signal was found to be 0.406 ± 0.0108 E-score.
Then ATTCTTCA, with 0.324 ± 0.0737 E-score.
For AAAATCCC the value was 0.41 ± 0.0189 E-score; for ATATATTC, 0.281 ± 0.0514 E-score; for ATTCTCCC, 0.255 ± 0.0215 E-score.
For ACAAATCA, the binding signal turned out to be 0.262 ± 0.0406 E-score.
In the case of ATCTTAGC, the binding signal was determined as 0.246 ± 0.0788 E-score.
For ATATGAAA the value was 0.266 ± 0.036 E-score; for AGATATAA, 0.208 ± 0.0225 E-score.
With AACAATCT, the binding signal worked out at 0.244 ± 0.0358 E-score.
Turning to ATTCTAGA, the binding signal was 0.2 ± 0.0443 E-score.
Then CAATCCCG, with 0.284 ± 0.05 E-score; and AGATTATA, with 0.31 ± 0.0066 E-score; and AGCGGATA, with 0.27 ± 0.022 E-score.
Then CAGAATCA, with 0.373 ± 0.00814 E-score.
With CAAATCCC, the binding signal turned out to be 0.315 ± 0.0145 E-score.
Then AGATTTTA, with 0.414 ± 0.0235 E-score; and ATTGCGCA, with 0.301 ± 0.0513 E-score; and AGGATCTG, with 0.337 ± 0.025 E-score.
For the sequence ACAATCTC, the binding signal amounted to 0.373 ± 0.047 E-score.
Then ATTCTGCG, with 0.217 ± 0.0166 E-score; and AAATATAA, with 0.208 ± 0.0739 E-score; and ATAGATAT, with 0.394 ± 0.0151 E-score.
For the sequence AATCCCGG, the binding signal turned out to be 0.326 ± 0.0261 E-score.
With CAATCGGA, the binding signal worked out at 0.227 ± 0.013 E-score.
Take ACGAGATA: the binding signal amounted to 0.2747 ± 0.00202 E-score.
Consider CACGATCG, for which the binding signal was found to be 0.23 ± 0.0866 E-score.
For ATAATCTG the value was 0.356 ± 0.0112 E-score.
Then ATCCGTTG, with 0.233 ± 0.0162 E-score; and AGAGATTA, with 0.298 ± 0.025 E-score.
For ATTTTGGG the value was 0.2605 ± 0.000343 E-score; for AAGATCGA, 0.225 ± 0.00987 E-score; for CACAATCC, 0.366 ± 0.0571 E-score.
Turning to AAATCCTC, the binding signal worked out at 0.414 ± 0.051 E-score.
Then ACATATCC, with 0.214 ± 0.0275 E-score; and ATCCTAGC, with 0.237 ± 0.018 E-score.
Then AGATCCGA, with 0.307 ± 0.0187 E-score.
Regarding ATAGCGAT, the binding signal came out at 0.247 ± 0.0104 E-score.
Consider ATTCTCCA, for which the binding signal is 0.31 ± 0.0567 E-score.
In the case of AAATCCGA, the binding signal came out at 0.427 ± 0.0109 E-score.
Then AGATCGCC, with 0.353 ± 0.0264 E-score; and ATGGGAAT, with 0.296 ± 0.0441 E-score; and AGGATCCA, with 0.237 ± 0.027 E-score.
For ATCTACTA the value was 0.341 ± 0.0266 E-score; for ATCGATAC, 0.245 ± 0.0652 E-score; for ATGATTTC, 0.387 ± 0.0129 E-score.
As to CAGATCCC, the binding signal was found to be 0.266 ± 0.0242 E-score.
Consider ATATCGGG, for which the binding signal stood at 0.343 ± 0.0169 E-score.
In the case of ACGGATCT, the binding signal amounted to 0.265 ± 0.053 E-score.
As for AAAATCTC, the binding signal was 0.4529 ± 0.00114 E-score.
AATCTCCG: the binding signal came out at 0.437 ± 0.00941 E-score.
As to ATCCGCAC, the binding signal amounted to 0.284 ± 0.0333 E-score.
AATCCACG: the binding signal amounted to 0.406 ± 0.0241 E-score.
For ATCCTTAC the value was 0.266 ± 0.0362 E-score; for ATATCTGG, 0.401 ± 0.00925 E-score; for AGAGATTC, 0.434 ± 0.028 E-score.
In the case of ATCCTCGC, the binding signal was 0.205 ± 0.0887 E-score.
On to AAGATTCT, for which the binding signal is 0.4522 ± 0.000701 E-score.
Consider ATATTGTG, for which the binding signal turned out to be 0.235 ± 0.0938 E-score.
Then CAATCCAA, with 0.298 ± 0.0654 E-score; and AGAATAAT, with 0.206 ± 0.0577 E-score.
In the case of AAATCACT, the binding signal came out at 0.26 ± 0.0391 E-score.
For ATCAGAAG the value was 0.24 ± 0.0447 E-score; for ATAAGGAT, 0.22 ± 0.0746 E-score; for ATCATGAA, 0.215 ± 0.0159 E-score.
With AAATATCT, the binding signal turned out to be 0.407 ± 0.0254 E-score.
AATCATCT: the binding signal turned out to be 0.205 ± 0.0194 E-score.
Regarding AAATCTGA, the binding signal worked out at 0.469 E-score.
On to AGAAATCT, for which the binding signal is 0.465 ± 0.00635 E-score.
For AGATCCGG the value was 0.291 ± 0.0113 E-score.
Then AAAATACG, with 0.286 ± 0.0671 E-score.
Take CAAATATA: the binding signal was determined as 0.245 ± 0.00998 E-score.
For AGATTTAA the value was 0.269 ± 0.0136 E-score.
Take ACAATCGA: the binding signal came out at 0.201 ± 0.0349 E-score.
For AGATTCGG the value was 0.413 ± 0.00846 E-score; for CAATCCGG, 0.328 ± 0.0049 E-score; for ATTCCCCG, 0.32 ± 0.0628 E-score.
On to AATCCAAC, for which the binding signal worked out at 0.348 ± 0.0137 E-score.
Take AATCAATT: the binding signal turned out to be 0.213 ± 0.116 E-score.
Then AAAAATCT, with 0.4495 ± 0.00385 E-score.
Then ACACAATC, with 0.39 ± 0.0203 E-score; and AGATTGTG, with 0.421 ± 0.0279 E-score.
Take ATCTGTCG: the binding signal is 0.268 ± 0.0941 E-score.
Turning to AGAGATAT, the binding signal came to 0.391 ± 0.0365 E-score.
Then ATTTCGGG, with 0.27 ± 0.0618 E-score.
Then ATAGTAGA, with 0.201 ± 0.11 E-score; and AATATTTA, with 0.216 ± 0.021 E-score; and ATCGTAAT, with 0.375 ± 0.0645 E-score.
Then ATCGCATG, with 0.29 ± 0.0714 E-score; and AAGATCTG, with 0.362 ± 0.0161 E-score; and ATACGTTA, with 0.277 ± 0.00931 E-score.
In the case of CAAGATTG, the binding signal was 0.308 ± 0.0144 E-score.
Consider AATATTAG, for which the binding signal came to 0.209 ± 0.0412 E-score.
As to AATCATCA, the binding signal was 0.212 ± 0.0286 E-score.
In the case of AGAAAAAT, the binding signal came out at 0.252 ± 0.0352 E-score.
Take AATCCGAA: the binding signal stood at 0.406 ± 0.0054 E-score.
Regarding AGGATCTA, the binding signal is 0.314 ± 0.04 E-score.
With AATCCACC, the binding signal amounted to 0.382 ± 0.0151 E-score.
As to ATTACGCA, the binding signal amounted to 0.355 ± 0.0219 E-score.
Turning to AAGATCAT, the binding signal turned out to be 0.214 ± 0.0212 E-score.
With AATCTGAG, the binding signal was 0.415 ± 0.0436 E-score.
Then ATGGTATC, with 0.2 ± 0.0619 E-score; and AAGATCTT, with 0.399 ± 0.0153 E-score; and AATATTCT, with 0.313 ± 0.0605 E-score.
For ACTCAGAT the value was 0.255 ± 0.0118 E-score; for ATCTCTGG, 0.205 ± 0.0181 E-score.
Turning to ACAAAATC, the binding signal is 0.4578 ± 0.00327 E-score.
Then CAGATCCA, with 0.23 ± 0.064 E-score; and AAATAAAG, with 0.202 ± 0.0801 E-score.
Then AATCACCA, with 0.26 ± 0.00706 E-score; and AGATCCTG, with 0.369 ± 0.0433 E-score; and AAATACGG, with 0.207 ± 0.0643 E-score.
Then ACTGAGAT, with 0.247 ± 0.0201 E-score.

For the origin of these results see paper PMC5836133, “The intracellular immune receptor Rx1 regulates the DNA-binding activity of a Golden2-like transcription factor”.
